Sampled rows, rich in hits. Any-hit rate of the full collection: about 1.1%.
PfHsp40 yeast = rescue of yeast from PfHsp40 toxicity, primary screen, S. cerevisiae, ATP luminescence | S. cerevisiae expressing PfHsp40, growth rescue | growth rescue, % at 12.5 µM | actives 0.68% (n = 340,000) | AID 504582, 2011; in the data active = growth rescue above about 28%, passing the limit was not always enough; inconclusive = no clear call, values can overlap the other calls;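 note: yeast W303a lacking pdr1 and pdr3 grown in galactose medium; growth measured after three days at 30 °C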
FadD28 FP inh = inhibitors of FadD28 bisubstrate probe binding, primary screen, biochemical, fluorescence polarization, single point; inhibition, % at 12.5 µM; actives 0.22% (n = 360,000); AID 588549, 2011; in the data active = inhibition above about 8.5%, passing the limit was not always enough; inconclusive = no clear call, values can overlap the other calls
TcdB GH inh = TcdB glycohydrolase inhibitors, primary screen, biochemical, single point, plate reader; TcdB glycohydrolase enzymatic assay; inhibition, % at 9.99 µM; actives 0.24% (n = 350,000); in the data active = inhibition above about 10%
Mtb BioA inh = M. tuberculosis BioA enzyme inhibitors, primary screen, biochemical, plate reader, single point, HTS. actives 0.096% (n = 360,000). AID 602481, 2012. purified M. tuberculosis BioA enzyme. inhibition, % at 9.99 µM. 7,8-diaminopelargonic acid synthase BioA (Mycobacterium tuberculosis); in the data active = inhibition above about 40%; inconclusive = no clear call, values can overlap the other calls
PrP UTR inh = inhibition of PrP 5' UTR reporter expression; cell-based PrP 5' UTR mRNA reporter, plate reader; inhibition, % (test concentration not listed); actives 0.35% (n = 340,000); in the data active = inhibition above about 52%; note: 0 = median of the neutral control wells
* = called active by the depositor; ? = inconclusive; / = not tested or not shown; ! = not active in a repeat.

SMILES	PfHsp40 yeast	FadD28 FP inh	TcdB GH inh	Mtb BioA inh	PrP UTR inh
c1ccc(CCNc2ccnc3cc4ccccc4cc23)cc1	189*	-13	-4	/	-39
Cc1ccc(NC2(c3nnnn3-c3c(C)cccc3C)CCCCC2)cc1	66*	-1	1	/	-7
Cc1ccc(C)c(Sc2ccc(NC(=O)CCN3C(=O)NC4(CCCC4)C3=O)cc2)c1	31*	-10	2	0	-7
CC1Oc2ccccc2C=C1/C=N/Nc1ccc(C(=O)O)cc1 (centres undefined)	342*	?	0	1	-90
Cc1cccc(C)c1OCC(=O)NC1CC1	-2	-2	-1	-2	-12
COc1ccccc1CNC(=O)CN(c1ccc(C)cc1)S(=O)(=O)c1c(C)noc1C	-2	0	2	-1	-7
Cc1c(C(=O)NCCSCc2c(F)cccc2Cl)cnn1-c1ccc(Cl)cc1	132*	-2	0	8	-8
COc1cc(C2(c3ccc(O)c(OC)c3)C(=O)Nc3c(Br)cc(Br)cc32)ccc1O	66*	-5	-2	4	-15
O=C(Cn1nnc(-c2ccccc2)n1)Nc1ccc2c(c1)OCO2	-1	0	/	-3	-21
CCOC(=O)C1CCCN(C2CC(=O)N(c3cccc(C(F)(F)F)c3)C2=O)C1 (centres undefined)	44*	-5	/	-1	-22
COc1ccccc1NC(=S)NNC(=O)c1ccccc1	29*	-1	/	3	-55
Cc1ccccc1C(=O)NC(=S)Nc1sc2c(c1C#N)CCCC2	71*	-1	/	-1	-4
C=CC[n+]1c(/C=C2\C=Cc3cc(C)ccc3N2CC)ccc2ccccc21	277*	-2	-3	/	-28
CCOc1ccc(N=CC2=C(O)CC(C)(C)CC2=O)cc1	0	-3	/	-3	-56
O=C(O)CN1CCN(CC(=O)O)CCN(CC(=O)O)CCN(CC(=O)O)CC1	?	-2	2	-2	-20
CCc1cccc(NC(=O)c2cnn(-c3ccccc3)c2C)c1	38*	-1	4	3	-70
CCN(CC)S(=O)(=O)c1cccc(NC(=O)C(=O)c2c(-c3ccccc3)cc3ccccn23)c1	2	-3	/	-1	-27
Cc1cccc(NC(=S)NC2CCCC2)n1	113*	0	2	/	-16
COCC(=O)Nc1ccc2c(c1)OC[C@@H](C)N(Cc1ccncc1)C[C@H](C)[C@H](OC)CN(C)C2=O	/	/	-4	-2	/
Cc1csc(SC(C)C(=O)NCC(=O)Nc2ccc(F)c(F)c2F)n1 (centres undefined)	0	-2	1	/	-32
c1ccc(-c2nnc(-c3ccccn3)nc2NC2CCCCC2)cc1	46*	-1	2	4	20
Cc1ccc(C(=O)OCc2nnc(-c3ccc(Br)cc3)o2)cc1	27*	-1	1	0	-16
Cc1[nH]n(C(N)=S)c(=O)c1N=Nc1ccc2ccccc2c1	55*	3	0	/	-88
COc1ccc(C2CC(=O)Oc3cc(OC)c(OC)c(OC)c32)cc1 (centres undefined)	0	0	1	1	-11
O=C(C[C@@H]1C[C@@H]2c3cc(NC(=O)C4CCOCC4)ccc3O[C@@H]2[C@H](CO)O1)NCC1CC1	/	/	0	-3	/
SMILES	PfHsp40 yeast	FadD28 FP inh	TcdB GH inh	Mtb BioA inh	PrP UTR inh
Cc1nc2ccccc2n2c(O)c(CC(=O)O)cc12	1	14*	/	-15	-12
O=C(CN1CCOCC1)N[C@H]1CC[C@H](CCn2cc(C3CCCCC3)nn2)O[C@H]1CO	/	/	-1	0	/
C[C@@H]1CN([C@@H](C)CO)C(=O)c2cc(NC(=O)Cc3cn(C)c4ccccc34)ccc2O[C@H]1CN(C)Cc1ccc(C(=O)O)cc1	/	/	-1	4	/
Cc1cccc(S(=O)(=O)N[C@@H]2CC[C@H](CCNC(=O)CCN3CCCCC3)O[C@H]2CO)c1	/	/	0	3	/
CC(CCC(C)C(C)(C)C)[C@@H]1CC[C@H]2C3C[C@H](OS(O)(=S)=S)[C@H]4C[C@H](OS(O)(=S)=S)[C@@H](OS(O)(=S)=S)C[C@]4(C)[C@H]3CC[C@]12C (some centres undefined) (tested in a mixture with another compound)	104*	65*	/	23	-20
Cc1ccc(/C=N/NC(=O)c2cccc(S(=O)(=O)Nc3ccccc3Cl)c2)o1	-1	3	12*	0	-20
CC(C)(C)c1ccc(C(=O)CC(Sc2ccc(Cl)cc2)C(=O)O)cc1 (centres undefined)	75*	0	2	/	-29
C[C@@H]1CN([C@H](C)CO)C(=O)Cc2cc(NC(=O)Cn3cnnn3)ccc2O[C@H]1CN(C)Cc1ccc(C(=O)Nc2ccccc2N)cc1	/	/	-12	11	/
CN(CCCC1CCCC1)C(=O)c1cc(COc2ccc(F)c(F)c2)on1	44*	1	0	-1	-1
O=C(Cc1ccccc1)N1CC2(C1)[C@@H](c1ccccc1)[C@@H](CO)N2C(=O)Cc1ccccc1	/	/	1	/	/
CCNc1cc(O)ccc1C	77*	4	/	-3	-14
O=C(C[C@@H]1CC[C@H]2[C@@H](COC[C@@H](O)CN2C(=O)c2ccccn2)O1)NC1CCC1	/	/	10*	-3	/
O=C(NCc1ccco1)c1sc(=S)n2c1[nH]c(=O)c1ccccc12	1	?	/	2	-9
O=C(C=Cc1cccc(O)c1)c1ccccc1O	383*	-2	2	2	-50
CC(=O)Nc1ccc(S(=O)(=O)Nc2nc3ccccc3nc2Nc2ccc(C(=O)O)c(O)c2)cc1	3	25*	-4	1	-10
CCOCCCNC(=O)C1(O)c2cc(Br)ccc2NC(=O)N1c1ccc(OCC)cc1 (centres undefined)	51*	1	0	-1	-18
CC(=O)C(C(C)=O)c1c(Cl)c(O)c(O)c2c(C(=O)c3ccccc3)coc12	51*	1	/	/	-1
COc1ccccc1N(C)S(=O)(=O)c1ccc(Cl)c(C(=O)NNC(=O)c2ccccc2O)c1	218*	-1	2	2	-29
CO[C@@H]1CN(C)C(=O)c2cc(NC(=O)C3CC3)ccc2OC[C@H](C)N(C(=O)Cc2ccccn2)C[C@H]1C	/	/	1	0	/
C/C=C1\NC(=O)[C@H](CC(N)=O)N(C)C(=O)C([C@@H](C)O)NC(=O)C(CCCc2ccc(OC)cc2)NC(=O)[C@H](C(C)C)NC(=O)/C(=C\C)NC(=O)[C@H](O)[C@@H](C[C@@H](O)CCCCCCC)NC(=O)[C@H](C)NC(=O)CN(C)C(=O)[C@H](CCC(N)=O)NC1=O (some centres undefined)	9	11*	1	5	-17
O=C(NC(=S)Nn1cnnc1)c1ccc(F)cc1Cl	-1	-3	1	-1	-21
C[C@H](CO)N1C[C@H](C)[C@H](CN(C)C(=O)Nc2ccc(C(F)(F)F)cc2)Oc2c(NC(=O)Nc3cccc4ccccc34)cccc2C1=O	/	/	-1	-3	/
COc1cccc(S(=O)(=O)N[C@H]2CC[C@H](CC(=O)NCc3ccc(F)cc3)O[C@H]2CO)c1	/	/	-2	-1	/
C[C@@H]1CN([C@@H](C)CO)C(=O)Cc2cc(NC(=O)Nc3cccc4ccccc34)ccc2O[C@@H]1CN(C)Cc1ccc(Oc2ccccc2)cc1	/	/	0	-2	/
CCOC(=O)c1sc2nc(OCCN3CCOCC3)cc(C)c2c1N	/	/	12*	/	/

Bioassay records from PubChem BioAssay.
